The text below walks through data of publication PMC5700166.

Where a chain is given by its changes, count along the chain named.

Test in all cases: protein-binding microarray (PBM); PBM: ~300 nM protein, 6 mM HEPES pH 7.8, 80 mM KCl, 0.5 mM EDTA, 0.5 mM EGTA, 6% glycerol, 35 ng/ul poly-dIdC, 1% milk, 1 h, room temperature; Ap Aiptasia and Nv Nematostella (sea anemones) / Co Capsaspora / Aq Amphimedon (sponge) / Dm Drosophila / Hu human; RHD is the Rel homology domain; high values mean tight binding
Holding throughout (details): dsDNA, one strand shown

For experiment [1], the target named is T1, GST-Ap-NF-kB RHD (Exaiptasia pallida (Aiptasia), UniProt A0A913YAJ5 2-422).
T1 sequence: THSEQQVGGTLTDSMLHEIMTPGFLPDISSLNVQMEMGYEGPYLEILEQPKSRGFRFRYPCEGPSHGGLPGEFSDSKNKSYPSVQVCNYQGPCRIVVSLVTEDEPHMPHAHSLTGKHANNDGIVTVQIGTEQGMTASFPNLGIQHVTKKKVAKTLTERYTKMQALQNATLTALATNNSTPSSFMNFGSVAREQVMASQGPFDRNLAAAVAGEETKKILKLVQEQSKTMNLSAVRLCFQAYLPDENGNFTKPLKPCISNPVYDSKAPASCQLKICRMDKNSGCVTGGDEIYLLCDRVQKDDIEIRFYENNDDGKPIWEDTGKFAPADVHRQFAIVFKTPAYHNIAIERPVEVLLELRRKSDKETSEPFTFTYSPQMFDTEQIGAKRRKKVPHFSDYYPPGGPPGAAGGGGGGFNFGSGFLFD

For experiment [2], the target named is T2, GST-Dm-Relish (Drosophila melanogaster, UniProt Q94527 99-473).
T2 sequence: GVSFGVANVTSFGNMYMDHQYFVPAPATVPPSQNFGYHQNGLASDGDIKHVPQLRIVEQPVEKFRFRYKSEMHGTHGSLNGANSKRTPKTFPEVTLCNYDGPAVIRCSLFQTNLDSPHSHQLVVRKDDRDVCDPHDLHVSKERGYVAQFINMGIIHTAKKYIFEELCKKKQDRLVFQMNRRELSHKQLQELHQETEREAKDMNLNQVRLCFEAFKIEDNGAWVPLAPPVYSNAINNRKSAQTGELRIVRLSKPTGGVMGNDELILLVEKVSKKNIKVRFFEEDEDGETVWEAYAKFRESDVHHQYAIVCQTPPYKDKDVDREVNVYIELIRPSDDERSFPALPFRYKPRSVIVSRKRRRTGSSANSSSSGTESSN

In experiment [3] the target is T3, GST-Aq-NF-kB (Amphimedon queenslandica, UniProt A9Y5G7 2-389).
T3 sequence: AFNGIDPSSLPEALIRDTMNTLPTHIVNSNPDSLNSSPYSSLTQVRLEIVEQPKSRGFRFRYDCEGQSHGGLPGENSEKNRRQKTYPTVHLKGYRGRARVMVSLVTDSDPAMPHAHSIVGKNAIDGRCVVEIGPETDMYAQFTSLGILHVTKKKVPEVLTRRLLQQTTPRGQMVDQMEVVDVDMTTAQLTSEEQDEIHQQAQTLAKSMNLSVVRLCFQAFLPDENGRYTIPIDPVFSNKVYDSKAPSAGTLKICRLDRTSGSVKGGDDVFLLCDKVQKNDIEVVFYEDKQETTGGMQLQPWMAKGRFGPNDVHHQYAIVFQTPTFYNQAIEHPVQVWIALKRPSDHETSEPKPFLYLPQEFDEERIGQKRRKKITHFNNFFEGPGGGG

Experiment [4] addresses T4, GST-Co-NF-kB (Capsaspora owczarzaki, UniProt F1ARL5 200-546).
T4 sequence: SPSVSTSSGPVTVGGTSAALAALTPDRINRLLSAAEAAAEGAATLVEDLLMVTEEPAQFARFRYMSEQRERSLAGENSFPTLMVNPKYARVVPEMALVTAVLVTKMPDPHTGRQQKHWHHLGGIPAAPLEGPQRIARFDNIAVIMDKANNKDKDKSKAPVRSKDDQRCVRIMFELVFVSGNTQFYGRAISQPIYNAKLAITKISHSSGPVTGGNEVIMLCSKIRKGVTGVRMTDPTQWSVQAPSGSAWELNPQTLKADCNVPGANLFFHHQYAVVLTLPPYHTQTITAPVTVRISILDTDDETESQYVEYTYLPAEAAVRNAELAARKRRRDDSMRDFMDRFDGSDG

The target of experiment [5] is T5, GST-Nv-NF-kB (Cys allele) (Nematostella vectensis, UniProt E5G601 2-411).
T5 sequence: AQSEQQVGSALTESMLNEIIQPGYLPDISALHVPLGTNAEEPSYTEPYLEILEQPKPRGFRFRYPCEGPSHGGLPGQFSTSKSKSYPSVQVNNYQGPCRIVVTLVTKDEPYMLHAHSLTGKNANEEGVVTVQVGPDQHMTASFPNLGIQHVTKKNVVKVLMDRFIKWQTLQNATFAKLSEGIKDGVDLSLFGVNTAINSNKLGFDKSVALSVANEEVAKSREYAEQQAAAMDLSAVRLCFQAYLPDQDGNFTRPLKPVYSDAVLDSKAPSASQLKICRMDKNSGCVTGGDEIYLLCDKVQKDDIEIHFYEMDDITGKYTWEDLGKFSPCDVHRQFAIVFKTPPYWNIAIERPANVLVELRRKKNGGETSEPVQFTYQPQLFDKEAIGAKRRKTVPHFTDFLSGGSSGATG

In experiment [6] the target is T6, GST-Nv-NF-kB (Ser allele) (Nematostella vectensis, UniProt A7UNT2 2-411).
T6 sequence: T5 sequence with Q21R, C66S, S207N, E215Q, V217A, E225K, A268E, D399E

As for “CCGATTAACATCACGGGATTGCCTGATGTTAATCGGGTCTTGATTCGCTTGACGCTGCTG”, the binding signal worked out at 1.39 z-score in experiment [1], 2.08 z-score in experiment [2] and 2.41 z-score in experiment [3].
Turning to “CCGATTAACATCAGGACACCCCATGATGTTAATCGGGTCTTGATTCGCTTGACGCTGCTG”, the binding signal in experiment [1] was determined as 1.22 z-score; in experiment [4], 1.49 z-score; in experiment [2], 1.93 z-score; in experiment [3], 1.61 z-score.
Turning to “CCGATTAACATCACGTAAGGGATTGATGTTAATCGGGTCTTGATTCGCTTGACGCTGCTG”, the binding signal amounted to 1.34 z-score in experiment [5] and 2.43 z-score in experiment [3].
For the sequence “CCGATTAACATCAGGGATTAACATGATGTTAATCGGGTCTTGATTCGCTTGACGCTGCTG”, the binding signal amounted to 1.77 z-score in experiment [1], 4.89 z-score in experiment [2] and 1.83 z-score in experiment [3].
“CCGATTAACATCAGGAATATTCCTGATGTTAATCGGGTCTTGATTCGCTTGACGCTGCTG”: the binding signal in experiment [5] stood at 1.22 z-score; in experiment [3], 1.34 z-score.
For “CCGATTAACATCACCCCAACCCCTGATGTTAATCGGGTCTTGATTCGCTTGACGCTGCTG”, the binding signal in experiment [1] is 2.55 z-score; in experiment [4] it was 3.44 z-score; in experiment [2] it was 2.69 z-score; in experiment [3], 2.27 z-score.
Regarding “CCGATTAACATCAGGGGGGGAACTGATGTTAATCGGGTCTTGATTCGCTTGACGCTGCTG”, the binding signal in experiment [1] is 6.55 z-score; in experiment [4] it was 8.33 z-score; in experiment [2], 5.17 z-score; in experiment [3] it was 4.84 z-score.
“CCGATTAACATCACCCCCTCCCCTGATGTTAATCGGGTCTTGATTCGCTTGACGCTGCTG”: the binding signal in experiment [1] is 3.75 z-score; in experiment [4] it was 4.75 z-score; in experiment [2] it was 5.21 z-score; in experiment [3], 4.84 z-score.
On to “CCGATTAACATCAGGCAATCCCATGATGTTAATCGGGTCTTGATTCGCTTGACGCTGCTG”, for which the binding signal came out at 1 z-score in experiment [1], 2.82 z-score in experiment [2] and 1.38 z-score in experiment [3].
“CCGATTAACATCAGGGGGGGAGATGATGTTAATCGGGTCTTGATTCGCTTGACGCTGCTG”: the binding signal was determined as 5.6 z-score in experiment [1], 8.63 z-score in experiment [4], 3.66 z-score in experiment [2] and 4.59 z-score in experiment [3].
On the same counts, the results for “CCGATTAACATCAGTACTTCCCATGATGTTAATCGGGTCTTGATTCGCTTGACGCTGCTG” are 1.53 z-score, 1.42 z-score, 9.09 z-score and 2.53 z-score.
With “CCGATTAACATCAGTGTCCCGTTTGATGTTAATCGGGTCTTGATTCGCTTGACGCTGCTG”, the binding signal was determined as 2.18 z-score in experiment [5] and 1.32 z-score in experiment [3].
“CCGATTAACATCAGGAATTCCTATGATGTTAATCGGGTCTTGATTCGCTTGACGCTGCTG”: the binding signal in experiment [1] worked out at 1.1 z-score; in experiment [2], 3.7 z-score; in experiment [3], 2.07 z-score.
For “CCGATTAACATCAAGGGCATCCCTGATGTTAATCGGGTCTTGATTCGCTTGACGCTGCTG”, the values for the binding signal in experiment [1], in experiment [2] and in experiment [3] were 1.42 z-score, 5.6 z-score and 2.86 z-score, respectively.
For the sequence “CCGATTAACATCAAGGAAAGCCCTGATGTTAATCGGGTCTTGATTCGCTTGACGCTGCTG”, the binding signal in experiment [1] worked out at 1.19 z-score; in experiment [2] it was 3.3 z-score; in experiment [3], 3.45 z-score.
Turning to “CCGATTAACATCACATTGGGAAATGATGTTAATCGGGTCTTGATTCGCTTGACGCTGCTG”, the binding signal in experiment [5] worked out at 2.26 z-score; in experiment [4], 2.31 z-score; in experiment [2], 1.18 z-score; in experiment [3], 1.18 z-score.
Regarding “CCGATTAACATCAGGAAAAAACCTGATGTTAATCGGGTCTTGATTCGCTTGACGCTGCTG”, the binding signal in experiment [5] came to 1.77 z-score; in experiment [6], 2.77 z-score; in experiment [2], 3.66 z-score; in experiment [3], 3.37 z-score.
As for “CCGATTAACATCAGGAATCTACCTGATGTTAATCGGGTCTTGATTCGCTTGACGCTGCTG”, the values for the binding signal in experiment [5], in experiment [2] and in experiment [3] were 1.61 z-score, 2.24 z-score and 3.42 z-score, respectively.
Turning to “CCGATTAACATCACTTTGGGAAATGATGTTAATCGGGTCTTGATTCGCTTGACGCTGCTG”, the binding signal in experiment [5] was determined as 1.89 z-score; in experiment [4] it was 2.05 z-score; in experiment [3] it was 1.28 z-score.
For the sequence “CCGATTAACATCAGGGTCTTATATGATGTTAATCGGGTCTTGATTCGCTTGACGCTGCTG”, the binding signal in experiment [5] was found to be 1.26 z-score; in experiment [3], 2.15 z-score.
For “CCGATTAACATCAACTTTGGGAATGATGTTAATCGGGTCTTGATTCGCTTGACGCTGCTG”, the binding signal in experiment [5] stood at 1.04 z-score; in experiment [4], 1.7 z-score; in experiment [3], 1.56 z-score.
For the sequence “CCGATTAACATCAATTCCCATGATGATGTTAATCGGGTCTTGATTCGCTTGACGCTGCTG”, the values for the binding signal in experiment [5], in experiment [4] and in experiment [3] were 2.46 z-score, 1.75 z-score and 1.67 z-score, respectively.
As for “CCGATTAACATCAAGGAAAAACCTGATGTTAATCGGGTCTTGATTCGCTTGACGCTGCTG”, the binding signal in experiment [5] came to 1.07 z-score; in experiment [2] it was 2.61 z-score; in experiment [3] it was 3.09 z-score.
“CCGATTAACATCAATTCCCAACATGATGTTAATCGGGTCTTGATTCGCTTGACGCTGCTG”: the binding signal is 2.32 z-score in experiment [5], 1.84 z-score in experiment [4] and 1.17 z-score in experiment [3].
